Results as given in PubChem BioAssay AID504340 (NMMLSC, 2011).
Active and inactive are the calls of the source.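 Rule for the calls: active = GFP response above 150% of the DMSO control; inconclusive = Under 70 cell events counted for a yeast strain; inactive = the rest.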

Assay: yeast TOR pathway CIT2-GFP reporter retest – flow cytometry, third cherry pick, single plex, confirmation (AID 504340);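 note: median GFP fluorescence over all cells with no mother versus daughter split; sample signal as a ratio to the plate DMSO mean so 100% equals DMSO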
Settings: S. cerevisiae CIT2-GFP strain, 3 h, at 10 µM, stronger effect = higher value

Compound | GFP response vs DMSO
CN(C)C(=O)Oc1ccc(Cl)c2cccnc12 | 104% (inactive)
Cc1ccc2c(c1N)C(=O)c1ccccc1C2=O | 109% (inactive)
CCN1CCN(c2ncnc3ccc(Br)cc23)CC1 | 109% (inactive)
CN(C)C(=O)Oc1ccnc2cc(Cl)ccc12 | 106% (inactive)
CN1CCN(c2ncnc3ccc(Br)cc23)CC1 | 103% (inactive)
C/C(O)=C(\C#N)C(=O)Nc1cc(Br)ccc1Br | 116% (inactive)
